# Results filed as inconclusive are left out. A call without a number means that no potency is given here. A number with no mark means an inactive call. Activity calls are given as the source filed them. The call rests on the fitted dose curve; in most records, active means well fitted cell-killing curve with a large enough effect in the repeat runs; inconclusive means weak or mixed curves, or effect the other way; inactive means no such curve, though single readings can be large or run the other way.
# Assay: qHTS assay to identify small molecule antagonists of the progesterone receptor (PR) signaling pathway - cell viability counter screen (AID 1346798); further: nearly all actives have a fitted effect of over 50% in size
# Details: PR-UAS-bla HEK293T viability, CellTiter-Glo luminescence, 16 h; series mostly up to 92.4 µM
# From the text: National Center for Advancing Translational Sciences [NCATS]
# NIH Chemical Genomics Center [NCGC]
# U.S. Environmental Protection Agency [EPA]
# National Institutes of Environmental Health Sciences [NIEHS]
# National Toxicology Program [NTP]
# U.S. Food and Drug Administration [FDA]
# Progesterone receptor (PR), a nuclear hormone receptor, plays an important role in development, metabolic homeostasis and reproduction. It is activated by the steroid hormone progesterone. Endocrine disrupting chemicals (EDCs) and their interactions with steroid hormone receptors like PR causes disruption of normal endocrine function. To identify the compounds that inhibit PR signaling, a PR-UAS-bla GripTite cell line i.e. PR-UAS-bla HEK293T (Invitrogen, Carlsbad, CA, USA) containing a beta-lactamase reporter gene under the control of an UAS response element was used to screen Tox21 10K compound library. The cytotoxicity of the Tox21 compound library against the PR-bla cell line was tested in parallel by measuring the cell viability using CellTiter-Glo assay in the same wells.
# Tox21 Assay Protocol Summary:
# PR-UAS-bla HEK293T cells were dispensed at 3,000 cells/4 uL of assay medium containing 2% charcoal stripped FBS per well into black wall/clear-bottom 1536-well plates using a Multidrop Combi (ThermoFisher Scientific, Waltham, MA) dispenser. After the assay plates were incubated at a 37C and 5% CO2 for 4 hr, 23 nL of compounds dissolved in DMSO, positive controls or DMSO only was transferred to the assay plate by a Pintool station (Kalypsys, San Diego, CA), followed by addition of 1 uL of R5020 in assay medium using a Flying Reagent Dispenser (FRD, Aurora Discovery, San Diego, CA). The plates were incubated at 37C and 5% CO2 for 16 hr. Then 1 uL of LiveBLAzer B/G FRET substrate was added using a Flying Reagent Dispenser, the plates were incubated at room temperature for 2 hours, and fluorescence intensity was measured by an Envision plate reader (PerkinElmer, Shelton, CT). For cell viability readout that measures cytotoxicity, 4 uL/well of CellTiter-Glo reagent was added into the assay plates using a FRD. After 30 min incubation at room temperature, the luminescence intensity in the plates was measured using a ViewLux (PerkinElmer) plate reader.
# Potency means the concentration at half of the fitted maximal effect.
SMILES,Potency,"activity change, negative = cytotoxicity"
O=CC1CC1,inactive,
CCCCCCOc1ccc(O)cc1,inactive,
COC(=O)CC#N,inactive,
C[Si](C)(C)Cl,inactive,
Cc1occc1SSc1ccoc1C,inactive,
C=C(c1ccc(C(=O)O)cc1)c1cc2c(cc1C)C(C)(C)CCC2(C)C,54.5 µM (active),
CCC(=O)CC(C)CC (stereo not given),,-3.42% [at 0.348 µM]
CCOC(=O)N1CCC(=C2c3ccc(Cl)cc3CCc3cccnc32)CC1,61.1 µM (active),
CC(C)c1ccccc1N,inactive,
O=S(=O)(O)c1cc(S(=O)(=O)O)c2ccc3c(S(=O)(=O)O)cc(S(=O)(=O)O)c4ccc1c2c43,,-15.6% [at 18.9 µM]
C=CC(=C)CCC=C(C)C,54.5 µM (active),
CC(NCCC(c1ccccc1)c1ccccc1)c1ccccc1 (stereo not given),21.1 µM (active),
O=C=NCc1cccc(CN=C=O)c1,,-11.8% [at 18.9 µM]
CCOB(OCC)OCC,inactive,
C/C=C/C(=O)C1=C(C)CCCC1(C)C,inactive,
CCCOc1sc(C(=O)N2CCC(c3cc(CN)ccc3F)CC2)c(C)c1Br,25 µM (active),
O=C1c2c(O)ccc([N+](=O)[O-])c2C(=O)c2c([N+](=O)[O-])ccc(O)c21,24.1 µM (active),
CN1CCN(C2Cc3ccccc3Sc3ccc(Cl)cc32)CC1 (stereo not given),29.8 µM (active),
NC(=O)c1ccccc1N,inactive,
O=C(O)CC(=O)O,inactive,

SMILES,Potency,"activity change, negative = cytotoxicity"
CCCCCCCCCCc1ccccc1,inactive,
CCCCNc1c(C(=O)OCC)c(C)nc2c1cnn2CC,inactive,
Cc1ccc(O)cn1,inactive,
CCCCOCC,inactive,
CCC(=O)OCCc1ccccc1,inactive,
O=c1cccc[nH]1,inactive,
Clc1ccccc1CN1CCc2sccc2C1,inactive,
CCCCOc1ccc(C(=O)CCN2CCCCC2)cc1,inactive,
CCCCCCCC/C=C\CCCCCCCC(=O)N(C)CC(=O)O,68.6 µM (active),
CCC(C)c1ccccc1 (stereo not given),inactive,
COC(=O)CC(C)CCC=C(C)C (stereo not given),inactive,
CC=O,32 µM (active),
CCCCCCCOC(=O)c1ccc(O)cc1,inactive,
C/C=C/C=N/NC(=O)c1ccncc1,inactive,
[O]=[Zr],inactive,
CCN(CC)c1ccc(N)cc1,44.5 µM (active),
CC(COC(=O)c1ccccc1)OC(=O)c1ccccc1 (stereo not given),inactive,
CCCCCCCC/C=C\CCCCCCCC(=O)OCCOC(=O)CCCCCCC/C=C\CCCCCCCC,inactive,
Oc1ccc(-c2ccc(O)cc2)cc1,inactive,
CO[C@H]1C=CO[C@@]2(C)Oc3c(C)c(O)c4c(O)c(cc(O)c4c3C2=O)NC(=O)/C(C)=C\C=C/[C@H](C)[C@H](O)[C@@H](C)[C@@H](O)[C@@H](C)[C@H](OC(C)=O)[C@@H]1C,inactive,
